We go through 10 molecules from PubChem BioAssay (NCI).

About 79,000 compounds went through this panel and 15% of them were active in at least one assay; those are over-represented in the sample as a whole. A number with no mark means an inactive call. Activity calls are given as the source filed them. Rule as the data show it: active = growth inhibition above about 70%; inactive = the rest.

The nature of experiment [1]: NCI Yeast Anticancer Drug Screen. Data for the rad50 strain (AID 155).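 Also: 0% = growth of vehicle-only cultures of the same strain.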 As to conditions: S. cerevisiae rad50 strain growth inhibition, hits give high values. The method, boiled down:
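Growth of the mutant yeast was measured after compound exposure and referenced to vehicle-treated cultures.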

Experiment [2] can be described thus: NCI Yeast Anticancer Drug Screen. Data for the mec2-1 strain (AID 157). As to conditions: S. cerevisiae mec2-1 strain, hits give high values. The method, boiled down:
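Readout is yeast growth inhibition, normalised to vehicle-treated controls, in the mec2-1 strain exposed to compound.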

A short description of experiment [3]: NCI Yeast Anticancer Drug Screen. Data for the sgs1 mgt1 strain (AID 161).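 Also: 0% = growth of cultures given vehicle only.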 As to conditions: S. cerevisiae sgs1 mgt1 strain, hits give high values. In a few lines: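 This yeast growth screen uses a strain with defined DNA-repair lesions; compound-treated growth is compared with vehicle-treated growth.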
Experiment [4] is described as follows: NCI Yeast Anticancer Drug Screen. Data for the cln2 rad14 strain (AID 165).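 Also: 0% = growth equal to vehicle treated cultures.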 Particulars: S. cerevisiae cln2 rad14 strain, hits give high values. The method, boiled down:
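Relative to vehicle controls, growth inhibition of compound-treated cln2 rad14 yeast was recorded.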

Experiment [5] is described as follows: NCI Yeast Anticancer Drug Screen. Data for the bub3 strain (AID 167). Particulars: S. cerevisiae bub3 mutant strain, hits give high values. In a few lines: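 Whole-cell yeast assay. The mutant strain was incubated with compounds, and growth inhibition was determined by comparison with vehicle-treated cells.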
Experiment [6] in a line: NCI Yeast Anticancer Drug Screen. Data for the mlh1 rad18 strain (AID 175). As to conditions: S. cerevisiae mlh1 rad18 strain growth inhibition, hits give high values. The method, boiled down: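 Test agents were incubated with a yeast strain of defined genotype (DNA damage repair defect). Inhibition of growth was derived by comparison with vehicle-exposed cultures.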
The mark [7] stands for this setting: at 5.0 µM (retest, dose inferred, filed as 0.5).
The mark [8] stands for this setting: at 50.0 µM (retest, dose inferred, filed as 5.0).

On to `NN=C(CC(O)(C(F)(F)Cl)C(F)(F)Cl)CC(O)(C(F)(F)Cl)C(F)(F)Cl`, for which the growth inhibition in experiment [1] (setting [7]) was 32%; in experiment [1] (setting [8]), 99% (active); in experiment [1] (at 50.0 µM), 98.9% (active); in experiment [2] (setting [7]) it was 32%; in experiment [2] (setting [8]), 99% (active); in experiment [2] (at 50.0 µM) it was 99.2% (active). In addition, the growth inhibition in experiment [3] (setting [7]) is 26%; in experiment [3] (setting [8]), 99% (active); in experiment [3] (at 50.0 µM) it was 99.1% (active); in experiment [4] (setting [7]), 33%; in experiment [4] (setting [8]), 100% (active); in experiment [4] (at 50.0 µM), 99.3% (active). Further, the growth inhibition in experiment [5] (setting [7]) was 6%; in experiment [5] (setting [8]), 100% (active); in experiment [5] (at 50.0 µM), 99% (active); in experiment [6] (setting [7]), 38%; in experiment [6] (setting [8]), 99% (active); in experiment [6] (at 50.0 µM) it was 98.8% (active).

With `Oc1cccc(Oc2cccc(Oc3ccccc3)c2)c1`, the growth inhibition in experiment [1] (setting [7]) is 1%; in experiment [1] (setting [8]), 99% (active); in experiment [1] (at 50.0 µM) it was 99.4% (active); in experiment [2] (setting [7]), 1%; in experiment [2] (setting [8]) it was 99% (active); in experiment [2] (at 50.0 µM), 99.3% (active). Moreover, the growth inhibition in experiment [3] (setting [7]) is -6%; in experiment [3] (setting [8]) it was 99% (active); in experiment [3] (at 50.0 µM), 99.5% (active); in experiment [4] (setting [7]), -23%; in experiment [4] (setting [8]), 99% (active); in experiment [4] (at 50.0 µM) it was 99% (active). The growth inhibition in experiment [5] (setting [7]) was 30%; in experiment [5] (setting [8]), 99% (active); in experiment [5] (at 50.0 µM) it was 99.4% (active); in experiment [6] (setting [7]), 2%; in experiment [6] (setting [8]) it was 99% (active); in experiment [6] (at 50.0 µM), 99.3% (active).

Turning to `C/C(CCC(=O)O)=N/Nc1ccc(C(=O)O)cc1`, the growth inhibition in experiment [1] (setting [7]) is 11%; in experiment [1] (setting [8]), 74% (active); in experiment [1] (at 50.0 µM), 66%; in experiment [2] (setting [7]), 0%; in experiment [2] (setting [8]), 71% (active); in experiment [2] (at 50.0 µM), 5.4%. For the same molecule, the growth inhibition in experiment [3] (setting [7]) is 1%; in experiment [3] (setting [8]) it was 64%; in experiment [3] (at 50.0 µM), 17.9%; in experiment [4] (setting [7]) it was 7%; in experiment [4] (setting [8]), 91% (active); in experiment [4] (at 50.0 µM) it was 5.85%. Further, the growth inhibition is 2% in experiment [5] (setting [7]); 91% (active) in experiment [5] (setting [8]); 31.4% in experiment [5] (at 50.0 µM); 5% in experiment [6] (setting [7]); 89% (active) in experiment [6] (setting [8]); 23.7% in experiment [6] (at 50.0 µM).

For the molecule `Cc1cc(C(=O)O)c(C)cc1SSc1cc(C)c(C(=O)O)cc1C`, the growth inhibition in experiment [1] (setting [7]) was -12%; in experiment [1] (setting [8]), 72% (active); in experiment [1] (at 50.0 µM) it was 51.4%; in experiment [2] (setting [7]), 11%; in experiment [2] (setting [8]) it was 74% (active); in experiment [2] (at 50.0 µM) it was 9.25%. Besides, the growth inhibition in experiment [3] (setting [7]) was 4%; in experiment [3] (setting [8]), 76% (active); in experiment [3] (at 50.0 µM), 54.7%; in experiment [4] (setting [7]), -5%; in experiment [4] (setting [8]), 70% (active); in experiment [4] (at 50.0 µM), 3.7%. The growth inhibition was -13% in experiment [5] (setting [7]); 63% in experiment [5] (setting [8]); 41.4% in experiment [5] (at 50.0 µM); -3% in experiment [6] (setting [7]); 81% (active) in experiment [6] (setting [8]); 69.2% in experiment [6] (at 50.0 µM).

Regarding `Nc1cc(F)cc(F)c1[N+](=O)[O-]`, the growth inhibition in experiment [1] (setting [7]) was 4%; in experiment [1] (setting [8]), 21%; in experiment [1] (at 50.0 µM), 41%; in experiment [2] (setting [7]), 4%; in experiment [2] (setting [8]) it was 22%; in experiment [2] (at 50.0 µM) it was 0.45%. For the same molecule, the growth inhibition in experiment [3] (setting [7]) was 1%; in experiment [3] (setting [8]), 18%; in experiment [3] (at 50.0 µM), 53.3%; in experiment [4] (setting [7]), -1%; in experiment [4] (setting [8]), 6%; in experiment [4] (at 50.0 µM) it was -15.4%. Moreover, the growth inhibition in experiment [5] (setting [7]) was -1%; in experiment [5] (setting [8]), 19%; in experiment [5] (at 50.0 µM) it was -1.5%; in experiment [6] (setting [7]) it was 7%; in experiment [6] (setting [8]) it was 26%; in experiment [6] (at 50.0 µM), 79.7% (active).

Take `C/C=C\c1cc2c(cc1CC#N)OCO2`: the growth inhibition is 8% in experiment [1] (setting [7]); 42% in experiment [1] (setting [8]); -21.3% in experiment [1] (at 50.0 µM); 5% in experiment [2] (setting [7]); 14% in experiment [2] (setting [8]); 20.1% in experiment [2] (at 50.0 µM). Further, the growth inhibition in experiment [3] (setting [7]) was 13%; in experiment [3] (setting [8]), 51%; in experiment [3] (at 50.0 µM), 42.5%; in experiment [4] (setting [7]), 12%; in experiment [4] (setting [8]), 78% (active); in experiment [4] (at 50.0 µM), 5.6%. The growth inhibition in experiment [5] (setting [7]) is 1%; in experiment [5] (setting [8]), -2%; in experiment [5] (at 50.0 µM) it was 8.25%; in experiment [6] (setting [7]), 17%; in experiment [6] (setting [8]) it was 39%; in experiment [6] (at 50.0 µM) it was 25.6%.

On to `C1CCC(CC[N+]23CC[N+](CCC4CCCC4)(CC2)C3)C1`, for which the growth inhibition in experiment [1] (setting [7]) was 1%; in experiment [1] (setting [8]) it was 33%; in experiment [1] (at 50.0 µM), 62.3%; in experiment [2] (setting [7]), -8%; in experiment [2] (setting [8]) it was 34%; in experiment [2] (at 50.0 µM), -14.4%. The growth inhibition is 12% in experiment [3] (setting [7]); 72% (active) in experiment [3] (setting [8]); 45.3% in experiment [3] (at 50.0 µM); 2% in experiment [4] (setting [7]); 15% in experiment [4] (setting [8]); -8.6% in experiment [4] (at 50.0 µM). Moreover, the growth inhibition in experiment [5] (setting [7]) is 2%; in experiment [5] (setting [8]), 25%; in experiment [5] (at 50.0 µM), 11.6%; in experiment [6] (setting [7]), 24%; in experiment [6] (setting [8]) it was 59%; in experiment [6] (at 50.0 µM), 40%.

Take `CCN1C(Cl)=NS(=O)(=O)c2ccccc21`: the growth inhibition in experiment [1] (setting [7]) is 17%; in experiment [1] (setting [8]), 36%; in experiment [1] (at 50.0 µM), -24.4%; in experiment [2] (setting [7]) it was 24%; in experiment [2] (setting [8]), 43%; in experiment [2] (at 50.0 µM), -3.45%. Moreover, the growth inhibition in experiment [3] (setting [7]) is 22%; in experiment [3] (setting [8]), 39%; in experiment [3] (at 50.0 µM), -8.5%; in experiment [4] (setting [7]), 19%; in experiment [4] (setting [8]), 32%; in experiment [4] (at 50.0 µM) it was -4%. The growth inhibition in experiment [5] (setting [7]) is 19%; in experiment [5] (setting [8]), 53%; in experiment [5] (at 50.0 µM), -0.05%; in experiment [6] (setting [7]) it was 25%; in experiment [6] (setting [8]) it was 46%; in experiment [6] (at 50.0 µM), 21.2%.

Take `CCOC(=O)C(CC)(CCc1ccccc1[N+](=O)[O-])C(=O)OCC`: the growth inhibition in experiment [1] (setting [7]) was 8%; in experiment [1] (setting [8]), -24%; in experiment [1] (at 50.0 µM), 61.2%; in experiment [2] (setting [7]), -3%; in experiment [2] (setting [8]), -2%; in experiment [2] (at 50.0 µM), -6.6%. Further, the growth inhibition in experiment [3] (setting [7]) is 9%; in experiment [3] (setting [8]), 37%; in experiment [3] (at 50.0 µM), 39.2%; in experiment [4] (setting [7]) it was 0%; in experiment [4] (setting [8]), -17%; in experiment [4] (at 50.0 µM), -18.1%. Besides, the growth inhibition was 6% in experiment [5] (setting [7]); 24% in experiment [5] (setting [8]); 75.9% (active) in experiment [5] (at 50.0 µM); 17% in experiment [6] (setting [7]); 13% in experiment [6] (setting [8]); 60.9% in experiment [6] (at 50.0 µM).

With `COC(=O)[C@H]1[C@@H](C(C)C)O[C@@H](C(C)C)O[C@H]1C(F)(F)F`, the growth inhibition is -1% in experiment [1] (setting [7]); 2% in experiment [1] (setting [8]); 86.7% (active) in experiment [1] (at 50.0 µM); -13% in experiment [2] (setting [7]); -25% in experiment [2] (setting [8]); 92.5% (active) in experiment [2] (at 50.0 µM). Besides, the growth inhibition was -14% in experiment [3] (setting [7]); -10% in experiment [3] (setting [8]); 86.6% (active) in experiment [3] (at 50.0 µM); -15% in experiment [4] (setting [7]); 1% in experiment [4] (setting [8]); 88.5% (active) in experiment [4] (at 50.0 µM). Further, the growth inhibition is -30% in experiment [5] (setting [7]); 1% in experiment [5] (setting [8]); 88.7% (active) in experiment [5] (at 50.0 µM); -15% in experiment [6] (setting [7]); -13% in experiment [6] (setting [8]); 84.4% (active) in experiment [6] (at 50.0 µM).
